A selection: hits, their analogues and other compounds. The true share with any hit is near 12%.
Calpain2 inh – blocks pig calpain II enzyme activity. purified calpain II, fluorogenic peptide substrate, 30 min. inhibition, % at 16 µM. 220,000 tested, 0.37% active;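 active = inhibition above about 50%, limit read from the data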
Cl transport mod – modulators of human KCC2 chloride dependent transport | 190,000 tested, 2.2% active | KCC2 cells, thallium flux FluoZin-2 fluorescence | B-score of Tl+ flux slope (higher = more flux/activation; lower = inhibition) at 10 µM | Q9H2X9;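 active = thallium flux slope and its plate-corrected score both differing from the plate sample mean at a set confidence after two filtering rounds, in either direction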;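 note: slope of fluorescence scaled to starting intensity during 10 to 20 s after thallium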
ROMK primary – human ROMK K+ channel modulation, primary screen; P48048; Tet-inducible ROMK, thallium flux fluorescence; actives lie on both sides; B-score at 10 µM; 130,000 tested, 2% active; AID 1918;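 active = signal ratio slope over the read window, or its plate-corrected B-score, at least 3 SD from the plate mean, either direction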;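 note: B-score of the F/F0 ratio slope over 7 to 12 s after thallium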
Target sequence (P48048 whole entry, looked up): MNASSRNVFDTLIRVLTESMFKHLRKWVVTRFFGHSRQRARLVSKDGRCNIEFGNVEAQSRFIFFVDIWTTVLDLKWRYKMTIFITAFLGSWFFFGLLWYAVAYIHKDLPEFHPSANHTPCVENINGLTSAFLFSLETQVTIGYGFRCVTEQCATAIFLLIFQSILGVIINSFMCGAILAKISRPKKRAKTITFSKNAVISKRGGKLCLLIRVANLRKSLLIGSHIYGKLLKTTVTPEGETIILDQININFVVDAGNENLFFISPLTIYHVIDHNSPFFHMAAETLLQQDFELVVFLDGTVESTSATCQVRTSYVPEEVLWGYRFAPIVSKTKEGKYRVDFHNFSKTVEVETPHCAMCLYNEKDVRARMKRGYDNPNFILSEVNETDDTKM
WT yeast gro inh – growth inhibition of WT yeast, mitochondrial fusion screen; mitochondrial fusion phenotypic screen, WT strain; inhibition, % at 10 µM; 190,000 tested, 2.1% active; AID 1362; in the data active = inhibition above about 58%; tested in S. cerevisiae
Lmaj promast – Leishmania major promastigote growth inhibition; inhibition, % at 10 µM; 200,000 tested, 9% active; Leishmania major promastigotes, resazurin fluorescence viability; in the data active = inhibition above about 50%;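 note: promastigotes grown with compound for 44 hours at 28 °C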
Large screens that a line does not name were inactive.

c1ccc(COc2ccc(OCCN3CCCCC3)cc2)cc1	Lmaj promast 100
C=CCN1C(=O)C(Cc2ccc(OC)cc2)S/C1=N/N=C/c1ccco1 (stereo not drawn)	none (no result: ROMK primary)
Cc1ccc(C(=O)c2cc([N+](=O)[O-])ccc2N2CCN(C)CC2)cc1	none (no result: ROMK primary)
CC1CCCCC1NCC#CCOc1ccc(Cl)cc1 (stereo not drawn)	Lmaj promast 83
O=C(O)c1cc2n(n1)CCN(Cc1ccccc1Cl)C2=O	none
CCCCn1nc2cc(C(=O)NCCCCc3ccccc3)ccc2c1OCC	Lmaj promast 73 (no result: ROMK primary)
Cc1ccc(NCc2nnc(SCC(=O)N(Cc3ccccc3)C(C)(C)C)o2)c(C)c1	Calpain2 inh 60.2 (no result: ROMK primary)
CCOC(=O)c1cc(-c2ccccc2)n(CC(=O)N2CCCC2)c1C	none (no result: ROMK primary)
O=C(Nc1nc2ccccc2s1)c1ccc2c(c1)S(=O)(=O)c1ccccc1C2=O	none
CCOC(=O)c1nc(NCc2ccccc2)c2ccccc2n1	Lmaj promast 52.3
Cc1ccc(-n2c(P(C)(=O)O)nc3ccccc32)cc1	none
CCCCCCCCCCCCCCCC[n+]1cccc2ccccc21	Calpain2 inh 99, Lmaj promast 100 (no result: ROMK primary)
CC(C)N1CSC(=S)N(Cc2ccccc2)C1	Lmaj promast 75
Cc1ccccc1NC(=S)N(CCc1c(C)[nH]c2ccc(F)cc12)Cc1cccnc1	Calpain2 inh 63.5, Lmaj promast 100.2
CCOC(=O)c1cnc(-n2nc(C)cc2C)nc1N1CC(C)OC(C)C1 (stereo not drawn)	Lmaj promast 67 (no result: Calpain2 inh, WT yeast gro inh)
C=CCn1c(=O)c2ccccc2n2c(Sc3nnnn3-c3ccccc3)nnc12	Lmaj promast 56.5 (no result: ROMK primary)
COc1ccccc1NC(=O)N(Cc1ccco1)Cc1cc2cc(C)cc(C)c2[nH]c1=O	Lmaj promast 63 (no result: Cl transport mod)
O=c1cc(N=Nc2ccc(Cl)cc2)[nH]c(=O)[nH]1	none (no result: ROMK primary, WT yeast gro inh, Lmaj promast)
O=C(COc1ccc(Br)cc1Br)NC(=S)Nc1cccc(CO)c1	none (no result: Cl transport mod)
COc1ccc(CN2CCCC(C(=O)c3ccc(Cl)cc3)C2)cc1Cn1cccn1 (stereo not drawn)	Lmaj promast 95.9 (no result: Cl transport mod)
COP(=O)(OC)c1nc(-c2ccccc2)oc1N1CCOCC1	Lmaj promast 51.1
Cc1cc(C(=O)NCC(=O)OC(C(=O)Nc2cc(C(F)(F)F)ccc2Cl)c2ccccc2)ccc1[N+](=O)[O-] (stereo not drawn)	none
O=C(NC1CC1)C1=C[C@H](c2csc3ccccc23)C[C@H](OCCCCO)O1	Lmaj promast 85 (no result: ROMK primary)
CC1=NN(C(=O)c2csc(C)c2)C(O)(C(F)(F)F)C1 (stereo not drawn)	none
COC(=O)c1ccccc1NC(=S)NC(=O)c1ccc(C)cc1	Cl transport mod 11 (no result: ROMK primary)
O=C(N/N=C/c1ccncc1)c1cccc(S(=O)(=O)Nc2ccc(Cl)cc2)c1	none (no result: ROMK primary, WT yeast gro inh, Lmaj promast)
C=CCN1C(=O)C(O)(CC(=O)c2ccc(OC)cc2OC)c2cc(Br)ccc21 (stereo not drawn)	Lmaj promast 74
CC(=O)Nc1cccc(C(=O)N/N=C/c2ccccc2F)c1	Lmaj promast 83
Cc1cc(C(F)(F)F)nc(CCNCc2c(C(=O)N3CCCC3)nc3ccccn23)n1	none
O=C(Nc1ccc(S(=O)(=O)N2CCCC2)cc1)C1CCCN1C(=O)c1cccs1 (stereo not drawn)	none (no result: ROMK primary)
CCOC(=O)c1c(CN2CCN(CCO)CC2)n(C)c2cc(Br)c(OC)cc12	Lmaj promast 54 (no result: Cl transport mod)
COc1ccc(-c2cc(C(=O)Nc3ccccc3N3CCOCC3)c3ccccc3n2)cc1OC	Lmaj promast 64
Cc1cccc(OCCSc2nc3c([nH]2)c(=N)ncn3Cc2ccccc2)c1	none (no result: ROMK primary)
COc1ccc(Cl)cc1C(=O)CSc1nnnn1C1CCCC1	none (no result: Cl transport mod)
CC(CN1CCCCC1)NC(=O)c1cc(-c2ccccn2)nc2ccc(Cl)cc12 (stereo not drawn)	none
O=C(Nc1cc(Cl)ccc1O)c1cc2n(n1)C(C(F)(F)F)CC(c1ccc3c(c1)OCO3)N2 (stereo not drawn)	Lmaj promast 84.3
CC1C(c2ccccc2)N(C)C(c2ccccc2)CC1(O)c1ccccc1 (stereo not drawn)	WT yeast gro inh 58, Lmaj promast 98 (no result: Cl transport mod)
COc1ccccc1CN1CCN(C(=O)c2ccncc2)CC1	none
Cc1cc(C)c(OCCN2C(=O)NC(C)(C)C2=O)c(Cl)c1	none (no result: Cl transport mod, ROMK primary)
CCCC(=O)C1=C(O)C(c2cccc(Oc3ccccc3)c2)CCC1=O (stereo not drawn)	WT yeast gro inh 67
COc1ccc(CC(NC(C)=O)C(=O)NC2CCN(c3nnnn3-c3ccccc3)CC2)cc1OC (stereo not drawn)	none (no result: Cl transport mod)
O=C(/C=C/c1ccc(Cl)cc1)N1CCN(c2ncccn2)CC1	none
COCc1ccc(O)c2ncccc12	Lmaj promast 100
COc1ccc(/C=N/NC(=O)c2nn(-c3ccccc3)c(=O)c3c(N)scc23)cc1	Lmaj promast 83 (no result: ROMK primary)
Cc1[nH]n(-c2ccccc2)c(=O)c1/C=N/c1nn[nH]n1	none
CCOc1ccc(CN2CCN(C/C=C/c3ccc(OC)cc3)CC2CCO)cc1 (stereo not drawn)	none
Oc1ccc(CNc2ccccc2)c2cccnc12	Lmaj promast 66
CC(C)c1ccc(/C=C/C(=O)NCCCc2ccccc2)cc1	WT yeast gro inh 61
Cc1cccc(-n2c(-c3ccoc3C)n[nH]c2=S)c1	none
CCOP(=O)(c1ccccc1)C1(O)CCCCC1 (stereo not drawn)	none (no result: Cl transport mod)
CC(C)CNS(=O)(=O)c1ccc(CCC(=O)N2CCN(Cc3ccc4c(c3)OCO4)CC2)cc1	none (no result: ROMK primary)
Cc1cc([N+](=O)[O-])c(C)cc1-c1ccc(/C=N/NC(=O)c2cccnc2)o1	Lmaj promast 100
CCn1ncc([N+](=O)[O-])c1C(=O)Nc1cc(C)on1	Lmaj promast 92 (no result: ROMK primary)
CCCCCCCCCCn1cc(C(C)=O)c(=O)[nH]c1=O	none (no result: ROMK primary)
COc1c(C)cc(C(=O)C2CCCN(Cc3cnc(N4CCOCC4)s3)C2)cc1C (stereo not drawn)	Lmaj promast 99.8
Cc1cc(C)cc(NC(=O)C(=O)NCCc2c[nH]c3ccccc23)c1	Calpain2 inh 65
CC(=O)N1CCC(=NNc2ccnc3cc(Cl)ccc23)CC1	Lmaj promast 86 (no result: Cl transport mod)
CCN(CC)S(=O)(=O)c1ccc(/C=C/C(=O)Nc2ccc(N3CCOCC3)cc2)cc1	none (no result: ROMK primary, WT yeast gro inh, Lmaj promast)
COc1ccc(/C=N/NC(=S)Nc2cc(S(=O)(=O)N3CCOCC3)ccc2N2CCOCC2)cc1O	Lmaj promast 100.1
Cc1ccc(-c2n[nH]c(=S)n2Cc2ccccc2)cc1	none (no result: Cl transport mod)
C/C(=N\O)C(C)(C)Nc1ccc(Cl)cc1	none (no result: WT yeast gro inh, Lmaj promast)
COC(C[C@H]1O[C@H]1[C@@H](O)[C@@H](C)OCc1ccccc1)OC	none (no result: ROMK primary, WT yeast gro inh, Lmaj promast)
Cc1[nH]n(-c2ccccc2)c(=O)c1N=Nc1ccc2c(c1)OCO2	none (no result: ROMK primary)
CC(=NC(C)C)C1=C(O)CCC1=O	none
CC(C)n1cc(NC(=O)c2cc(-c3ccccc3)on2)cn1	Cl transport mod 33, ROMK primary 5.8
COc1cccc(C(C)NC(=O)Nc2cc(Cl)ccc2OC)c1 (stereo not drawn)	none
CCOC(=O)N1CCN(C(=O)Cc2ccsc2)CC1	none (no result: Cl transport mod)
CN(C)C/C=C/C(O)(c1ccccc1)c1ccccc1	none (no result: ROMK primary, WT yeast gro inh, Lmaj promast)
CC1=NN(C(=O)c2cc(C)nn2C)C(O)(C(F)(F)F)C1 (stereo not drawn)	none
Cc1ccc(Cl)cc1NC(=S)N(Cc1ccco1)C(C)c1cccs1 (stereo not drawn)	none
CN1CCc2c(C#N)c(N3CCCCC3)nc(NCc3ccccc3)c2C1	Lmaj promast 78 (no result: Cl transport mod)

Screens as filed in PubChem.
